About 2,000 (36%) of roughly 5,500 compounds were called active. About 18% were inconclusive and are not listed. Cut-off read from the data, not from the text of the source: active = normalized growth mostly below about 0.91 (no sharp cut-off); inconclusive = no clear call, values can overlap the other calls; inactive = mostly above about 0.92. This is one part of the list.
Experiment: chemical genetic growth profiling, strain panel (AID 1159580);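 note: tested at 20 µM; growth read once vehicle control cultures reached saturation at 30 °C; 1 = growth at the plate median or of vehicle wells; lower values mean less growth of the strain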
Conditions: S. cerevisiae deletion strains, growth OD

Measured: normalized growth

COC(=O)c1c(OC)cc2c(c1C)Oc1c(Cl)c(OC(C)=O)c(Cl)c(C)c1C(=O)O2
inactive: locus YAL021C, strain ccr4, stronger effect = lower value 1.02 | locus YAL026C, strain drs2, stronger effect = lower value 1 | locus YAL030W, strain snc1, stronger effect = lower value 0.994 | locus YBL061C, strain skt5, stronger effect = lower value 0.977 | locus YBR009C, strain hhf1, stronger effect = lower value 1.02 | locus YBR021W, strain FUR4, stronger effect = lower value 1.03 | locus YBR023C, strain chs3, stronger effect = lower value 0.978 | locus YBR171W, strain sec66, stronger effect = lower value 1 | locus YBR229C, strain ROT2, stronger effect = lower value 0.989 | locus YBR231C, strain swc5, stronger effect = lower value 0.987 | locus YBR279W, strain paf1, stronger effect = lower value 0.982 | locus YCL011C, strain gbp2, stronger effect = lower value 1.02 | locus YCL016C, strain dcc1, stronger effect = lower value 0.99 | locus YCL029C, strain bik1, stronger effect = lower value 1.01 | locus YCL061C, strain MRC1, stronger effect = lower value 1.01 | locus YCL069W, strain vba3, stronger effect = lower value 0.998 | locus YCR088W, strain abp1, stronger effect = lower value 0.988 | locus YDL005C, strain med2, stronger effect = lower value 1 | locus YDL035C, strain GPR1, stronger effect = lower value 1.01 | locus YDL040C, strain nat1, stronger effect = lower value 0.955 | locus YDL074C, strain BRE1, stronger effect = lower value 1.05 | locus YDL101C, strain DUN1, stronger effect = lower value 1.01 | locus YDL134C, strain PPH21, stronger effect = lower value 1.02 | locus YDL185W, strain tfp1, stronger effect = lower value 1.01 | locus YDL192W, strain arf1, stronger effect = lower value 1.01 | locus YDR001C, strain nth1, stronger effect = lower value 0.992 | locus YDR069C, strain doa4, stronger effect = lower value 0.998 | locus YDR101C, strain arx1, stronger effect = lower value 1.01 | locus YDR137W, strain rgp1, stronger effect = lower value 0.947 | locus YDR159W, strain sac3, stronger effect = lower value 0.948 | locus YDR162C, strain NBP2, stronger effect = lower value 1.03 | locus YDR195W, strain ref2 1.03 | locus YDR297W, strain sur2, stronger effect = lower value 1 | locus YDR318W, strain mcm21, stronger effect = lower value 1 | locus YDR334W, strain swr1, stronger effect = lower value 0.99 | locus YDR335W, strain msn5, stronger effect = lower value 1 | locus YDR388W, stronger effect = lower value 1.01 | locus YDR392W, strain spt3, stronger effect = lower value 0.866 | locus YDR502C, strain sam2, stronger effect = lower value 1 | locus YEL003W, strain gim4, stronger effect = lower value 1 | locus YEL037C, strain rad23, stronger effect = lower value 0.984 | locus YEL061C, strain CIN8 (second series), stronger effect = lower value 0.979 | locus YEL061C, strain CIN8, stronger effect = lower value 0.999 | locus YER015W, strain faa2, stronger effect = lower value 1.01 | locus YER016W, strain bim1, stronger effect = lower value 0.971 | locus YER110C, stronger effect = lower value 1.02 | locus YER111C, strain swi4, stronger effect = lower value 0.985 | locus YER155C, strain BEM2 (second series), stronger effect = lower value 1.01 | locus YER155C, strain BEM2, stronger effect = lower value 0.992 | locus YER167W, strain BCK2, stronger effect = lower value 1.02 | locus YFR010W, strain ubp6, stronger effect = lower value 0.975 | locus YGL078C, strain dbp3, stronger effect = lower value 1.01 | locus YGL086W, strain mad1, stronger effect = lower value 1.02 | locus YGL167C, strain pmr1, stronger effect = lower value 0.942 | locus YGL173C, strain kem1, stronger effect = lower value 0.983 | locus YGL227W, strain vid30, stronger effect = lower value 1 | locus YGL240W, strain doc1, stronger effect = lower value 0.964 | locus YGL248W, strain PDE1, stronger effect = lower value 1.01 | locus YGL253W, strain hxk2, stronger effect = lower value 0.977 | locus YGR078C, strain PAC10, stronger effect = lower value 1.01 | locus YGR135W, strain pre9, stronger effect = lower value 1.01 | locus YGR252W, strain gcn5, stronger effect = lower value 1.11 | locus YHR013C, strain ard1, stronger effect = lower value 0.966 | locus YHR027C, strain rpn1, stronger effect = lower value 1 | locus YHR030C, strain SLT2, stronger effect = lower value 1 | locus YHR079C, strain IRE1 (second series), stronger effect = lower value 0.997 | locus YHR094C, strain hxt1, stronger effect = lower value 1.01 | locus YHR129C, strain ARP1, stronger effect = lower value 1 | locus YHR142W, strain chs7, stronger effect = lower value 0.985 | locus YHR200W, strain rpn10, stronger effect = lower value 1.02 | locus YIL066C, strain RNR3, stronger effect = lower value 1.03 | locus YIL073C, strain SPO22, stronger effect = lower value 1.09 | locus YIL125W, strain kgd1, stronger effect = lower value 1.02 | locus YIR030C, strain dcg1, stronger effect = lower value 0.998 | locus YJL092W, strain hpr5, stronger effect = lower value 0.992 | locus YJL095W, strain BCK1 (second series), stronger effect = lower value 0.975 | locus YJL095W, strain BCK1, stronger effect = lower value 1.02 | locus YJL115W, strain asf1, stronger effect = lower value 0.996 | locus YJL129C, strain trk1, stronger effect = lower value 1.01 | locus YJL134W, strain LCB3, stronger effect = lower value 0.998 | locus YJL154C, strain vps35, stronger effect = lower value 0.972 | locus YJL164C, strain tpk1, stronger effect = lower value 1.01 | locus YJL166W, strain qcr8, stronger effect = lower value 1.01 | locus YJL168C, strain set2, stronger effect = lower value 0.996 | locus YJL187C, strain SWE1 (second series), stronger effect = lower value 1.02 | locus YJL187C, strain SWE1, stronger effect = lower value 0.975 | locus YJR043C, strain POL32, stronger effect = lower value 1.04 | locus YKL009W, strain mrt4, stronger effect = lower value 1.01 | locus YKL068W, stronger effect = lower value 0.988 | locus YKL085W, strain MDH1 (second series), stronger effect = lower value 1 | locus YKL085W, strain MDH1, stronger effect = lower value 1 | locus YKL160W, strain elf1, stronger effect = lower value 0.982 | locus YKL190W, strain CNB1, stronger effect = lower value 1.01 | locus YKR001C, strain vps1, stronger effect = lower value 1.04 | locus YKR026C, strain gcn3, stronger effect = lower value 0.996 | locus YKR091W, strain srl3, stronger effect = lower value 0.989 | locus YLL001W, strain dnm1, stronger effect = lower value 0.992 | locus YLL026W, stronger effect = lower value 1 | locus YLL041C, strain sdh2, stronger effect = lower value 0.988 | locus YLR027C, strain aat2, stronger effect = lower value 0.986 | locus YLR039C, strain RIC1, stronger effect = lower value 1.02 | locus YLR058C, strain SHM2, stronger effect = lower value 1 | locus YLR102C, strain apc9, stronger effect = lower value 1.01 | locus YLR221C, strain rsa3, stronger effect = lower value 1.01 | locus YLR258W, strain gsy2, stronger effect = lower value 0.998 | locus YLR262C, strain YPT6 (second series), stronger effect = lower value 0.979 | locus YLR262C, strain YPT6, stronger effect = lower value 1.03 | locus YLR268W, strain sec22, stronger effect = lower value 1.02 | locus YLR320W, strain mms22, stronger effect = lower value 0.946 | locus YLR330W, strain CHS5, stronger effect = lower value 0.998 | locus YLR342W, strain FKS1 (second series), stronger effect = lower value 1.05 | locus YLR342W, strain FKS1, stronger effect = lower value 0.978 | locus YLR357W, strain rsc2, stronger effect = lower value 1.02 | locus YLR370C, strain arc18, stronger effect = lower value 0.973 | locus YLR371W, strain rom2, stronger effect = lower value 1.01 | locus YLR384C, strain iki3, stronger effect = lower value 0.961 | locus YLR418C, strain cdc73, stronger effect = lower value 1.07 | locus YML016C, strain PPZ1, stronger effect = lower value 1 | locus YML032C, strain rad52, stronger effect = lower value 1.02 | locus YML120C, strain ndi1, stronger effect = lower value 1.01 | locus YML124C, strain tub3, stronger effect = lower value 1.03 | locus YMR058W, strain fet3, stronger effect = lower value 0.988 | locus YMR078C, strain ctf18, stronger effect = lower value 1.01 | locus YMR125W, strain sto1, stronger effect = lower value 0.997 | locus YMR129W, stronger effect = lower value 0.999 | locus YMR205C, strain PFK2, stronger effect = lower value 0.981 | locus YMR223W, strain ubp8, stronger effect = lower value 1 | locus YMR231W, strain pep5, stronger effect = lower value 0.974 | locus YMR263W, strain SAP30, stronger effect = lower value 1.02 | locus YMR307W, strain GAS1, stronger effect = lower value 1.03 | locus YNL067W, strain RPL9B, stronger effect = lower value 1.02 | locus YNL071W, strain lat1, stronger effect = lower value 0.997 | locus YNL209W, strain ssb2, stronger effect = lower value 1.01 | locus YNL233W, strain BNI4, stronger effect = lower value 1.03 | locus YNL248C, strain rpa49, stronger effect = lower value 0.995 | locus YNL250W, strain rad50, stronger effect = lower value 1.02 | locus YNL271C, strain bni1, stronger effect = lower value 1.02 | locus YNL298W, strain CLA4, stronger effect = lower value 1.03 | locus YNL307C, strain MCK1, stronger effect = lower value 1 | locus YNL322C, strain KRE1 (second series), stronger effect = lower value 1.02 | locus YNR049C, strain mso1, stronger effect = lower value 0.982 | locus YNR052C, strain pop2, stronger effect = lower value 1.01 | locus YOL006C, strain TOP1, stronger effect = lower value 1.29 | locus YOL012C, strain htz1 1.01 | locus YOL147C, strain pex11, stronger effect = lower value 0.999 | locus YOR001W, strain rrp6, stronger effect = lower value 0.988 | locus YOR061W, strain CKA2, stronger effect = lower value 1 | locus YOR069W, strain VPS5, stronger effect = lower value 1.01 | locus YOR070C, strain gyp1, stronger effect = lower value 0.974 | locus YOR080W, strain dia2, stronger effect = lower value 0.977 | locus YOR083W, strain WHI5, stronger effect = lower value 1.03 | locus YOR106W, strain vam3, stronger effect = lower value 1.03 | locus YOR136W, strain idh2, stronger effect = lower value 1.04 | locus YOR144C, strain elg1, stronger effect = lower value 1 | locus YOR184W, strain ser1, stronger effect = lower value 0.995 | locus YOR265W, strain rbl2, stronger effect = lower value 0.981 | locus YOR270C, strain vph1, stronger effect = lower value 0.96 | locus YOR290C, strain snf2, stronger effect = lower value 0.999 | locus YOR316C, strain cot1, stronger effect = lower value 1 | locus YPL051W, strain arl3, stronger effect = lower value 0.976 | locus YPL055C, strain LGE1, stronger effect = lower value 1.07 | locus YPL078C, strain atp4, stronger effect = lower value 0.996 | locus YPL106C, strain sse1, stronger effect = lower value 1.07 | locus YPL240C, strain hsp82, stronger effect = lower value 1 | locus YPR119W, strain clb2, stronger effect = lower value 1 | locus YPR141C, strain kar3, stronger effect = lower value 1.01 | locus YPR163C, strain tif3, stronger effect = lower value 1.02 | locus YPR167C, strain met16, stronger effect = lower value 0.992 | strain wtn01, stronger effect = lower value 1.03

— PubChem BioAssay AID1159580 (chemical genetic matrix, 2015)
